Compounds without any hit were thinned out: in the full panel of roughly 79,000, 15% have a hit. A number with no mark means an inactive call. Active and inactive are the calls of the source. No stated cut-off is given here; in the data, active means growth inhibition above about 70%; inactive means the rest.
Experiment: NCI Yeast Anticancer Drug Screen. Data for the rad50 strain (AID 155);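 further: 0% = growth of vehicle-only cultures of the same strain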
Settings: S. cerevisiae rad50 strain growth inhibition; at 50.0 µM; hits give high values
Method in brief: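 Readout: growth inhibition relative to vehicle-treated cultures. Compound exposure was carried out in a genetically defined yeast strain deficient in DNA damage repair.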
Compound CC1(c2ccc(C(O)c3ccccc3)s2)OCCO1 (stereo not given) has a growth inhibition of 1.8%. Work on CCCCCCC(O)C/C=C/CCCCCC/C(C(=O)OC)=C(/O)C(=O)OCC (stereo not given) yielded a growth inhibition of 3.3%. For CCCCCc1c(-c2n[nH]c(C)c2CCCCC)n[nH]c1C, the growth inhibition was 5.55%. Work on Cc1cccc(CCSCCc2cccc(C)[n+]2[O-])[n+]1[O-] yielded a growth inhibition of 19.8%. In the case of O=C(Nc1ccc(Cl)cc1)OC(C(=O)c1ccccn1)c1ccccn1 (stereo not given), the growth inhibition is reported as 0.25%. CC(C)(O)c1cc(=O)n(-c2ccccc2)[nH]1 showed a growth inhibition of -6%. With O=C(Cc1ccccc1)OCC(=O)c1ccc(-c2ccccc2)cc1 the growth inhibition was -1.05%. In the case of O=C(Nc1ccccc1)c1ccccc1C(O)(c1ccccc1)c1ccc(Cl)cc1 (stereo not given), the growth inhibition is reported as 84.7% (active). CCOC(=O)C1/C(=N\N=C2\c3c(nnp3N(CCOS(C)(=O)=O)CCOS(C)(=O)=O)C(C(=O)OCC)C(c3ccc(OC(C)=O)cc3)C2C(=O)OCC)c2c(nnp2N(CCOS(C)(=O)=O)CCOS(C)(=O)=O)C(C(=O)OCC)C1c1ccc(OC(C)=O)cc1 (stereo not given) gave a growth inhibition of 6.75%. Work on CCCCCCCCCCCCCCCCCC(=O)Oc1ccc(OCc2ccccc2)cc1 yielded a growth inhibition of -13.5%. Compound Nc1nc(N)nc(CC(=O)O)n1 has a growth inhibition of -16.5%. N#Cc1c2c(c(-c3cccs3)n(C3OC(CO)C(O)C(O)C3O)c1=S)CCc1ccccc1-2 (stereo not given) gave a growth inhibition of 10.7%. For CN(C)C=Nc1c(Br)cc(Br)c2nonc12, the growth inhibition was -26.7%. Work on COc1ccccc1NC(=O)CC(=O)N1N=C(N2c3ccccc3Sc3ccccc32)CC1c1ccccc1 (stereo not given) yielded a growth inhibition of 2.55%. N#Cc1nc(-c2cc([N+](=O)[O-])cc([N+](=O)[O-])c2)oc1N showed a growth inhibition of -14.6%. In the case of O=C(Nc1ccc(Cl)cc1C(=O)O)c1ccc([N+](=O)[O-])cc1, the growth inhibition is reported as 23.1%. Compound O=CCC1CCCCC1 has a growth inhibition of -4.8%. CC(C)(C)C(=CS(=O)/N=C/c1ccccc1)C(C)(C)C (stereo not given) gave a growth inhibition of -27.4%. With COC(=O)/C=C/C(=N/N(C)c1ccccc1)c1ccccc1 the growth inhibition was 3.35%. For CC1CCC2(CC1)NN=c1s/c(=C\c3ccc(O)cc3)c(=O)n1N2 (stereo not given), the growth inhibition was -9.3%. CCN(CC)CC(=O)Nc1c(C(N)=O)nnn1Cc1cc(Cl)c(C(=O)c2ccc(Cl)cc2)c(Cl)c1 gave a growth inhibition of 41.8%. Work on O=c1[nH]c2ccccc2c(O)c1-c1ccccc1 yielded a growth inhibition of 6.95%. With COC(=O)Oc1ccc(Cl)cc1Cl the growth inhibition was -18.1%. For CC(C)(C)OC(=O)NC1CC=CCC1NC(=O)OC(C)(C)C (stereo not given), the growth inhibition was -52.7%. For CC(C)(C)C(=O)/C(O)=C\c1ccccc1, the growth inhibition was -4.25%. For CCCS(CCC)=NS(=O)(=O)c1ccc(C)cc1, the growth inhibition was -6.75%. Work on CC(N)C(=O)NC(C(=O)NC1C(O)OC(CO)C(O)C1O)C(C)C (stereo not given) yielded a growth inhibition of 6.1%. Compound CCN1C(=O)c2cc(=O)[nH]c(O)c2C1C (stereo not given) has a growth inhibition of 7.8%. In the case of O=C1C=CC(Nc2ccc(Cl)c(Cl)c2)C1Nc1ccc(Cl)c(Cl)c1 (stereo not given), the growth inhibition is reported as 39.5%. CN(C)CCCNc1nnc(NCCCN(C)C)c2[nH]cnc12 gave a growth inhibition of -3.2%. COC1=CC(=O)C2CC=C(C)CC2(C)C1=O (stereo not given) gave a growth inhibition of -7.9%. Compound CN1c2ccccc2C2CC(CC#N)CC(=O)C21 (stereo not given) has a growth inhibition of 18.9%. With CC1=CC=CNC1(N)Br (stereo not given) the growth inhibition was 3.7%. With CCc1nnc(N)o1 the growth inhibition was -14.8%. Compound CCC(C)CCOC(=O)c1ccc(N=Cc2ccc(C=Nc3ccc(C(=O)OCCC(C)CC)cc3)cc2)cc1 (stereo not given) has a growth inhibition of -20.5%. For O=C1NC(CN2CCCCC2)C(=O)NC1CN1CCCCC1 (stereo not given), the growth inhibition was -1.1%. Work on Cc1ccc(S(=O)(=O)/C=C\S(=O)(=O)c2ccc(C)cc2)cc1 yielded a growth inhibition of -7.35%. With O=C(CNC(=O)OCc1ccccc1)NCCNCCNC(=O)CNC(=O)OCc1ccccc1 the growth inhibition was -26.9%. Compound Cc1cc(C)c2c(SCc3ccc(Cl)cc3Cl)nc(N)nc2n1 has a growth inhibition of 31.8%. Work on CC(=O)Nc1c(C)ccc([N+](=O)[O-])c1C yielded a growth inhibition of -3.2%.

Experiment: NCI Yeast Anticancer Drug Screen. Data for the mec2-1 strain (AID 157)
Settings: S. cerevisiae mec2-1 strain, at 50.0 µM, hits give high values
Method in brief: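 Test agents were screened against the mec2-1 yeast strain, with defined DNA repair or cell cycle alteration. Growth was scored as inhibition against vehicle-only controls.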
With CC1(c2ccc(C(O)c3ccccc3)s2)OCCO1 (stereo not given) the growth inhibition was 7.3%. Work on CCCCCCC(O)C/C=C/CCCCCC/C(C(=O)OC)=C(/O)C(=O)OCC (stereo not given) yielded a growth inhibition of -3.35%. CCCCCc1c(-c2n[nH]c(C)c2CCCCC)n[nH]c1C showed a growth inhibition of -6.05%. Work on Cc1cccc(CCSCCc2cccc(C)[n+]2[O-])[n+]1[O-] yielded a growth inhibition of -2.45%. In the case of O=C(Nc1ccc(Cl)cc1)OC(C(=O)c1ccccn1)c1ccccn1 (stereo not given), the growth inhibition is reported as 13.7%. CC(C)(O)c1cc(=O)n(-c2ccccc2)[nH]1 showed a growth inhibition of -6.3%. Compound O=C(Cc1ccccc1)OCC(=O)c1ccc(-c2ccccc2)cc1 has a growth inhibition of 15.1%. Compound O=C(Nc1ccccc1)c1ccccc1C(O)(c1ccccc1)c1ccc(Cl)cc1 (stereo not given) has a growth inhibition of 14%. CCOC(=O)C1/C(=N\N=C2\c3c(nnp3N(CCOS(C)(=O)=O)CCOS(C)(=O)=O)C(C(=O)OCC)C(c3ccc(OC(C)=O)cc3)C2C(=O)OCC)c2c(nnp2N(CCOS(C)(=O)=O)CCOS(C)(=O)=O)C(C(=O)OCC)C1c1ccc(OC(C)=O)cc1 (stereo not given) showed a growth inhibition of -0.05%. CCCCCCCCCCCCCCCCCC(=O)Oc1ccc(OCc2ccccc2)cc1 gave a growth inhibition of -25.6%. Work on Nc1nc(N)nc(CC(=O)O)n1 yielded a growth inhibition of -22.7%. For N#Cc1c2c(c(-c3cccs3)n(C3OC(CO)C(O)C(O)C3O)c1=S)CCc1ccccc1-2 (stereo not given), the growth inhibition was -9.55%. CN(C)C=Nc1c(Br)cc(Br)c2nonc12 showed a growth inhibition of -31.1%. Work on COc1ccccc1NC(=O)CC(=O)N1N=C(N2c3ccccc3Sc3ccccc32)CC1c1ccccc1 (stereo not given) yielded a growth inhibition of 3.2%. Work on N#Cc1nc(-c2cc([N+](=O)[O-])cc([N+](=O)[O-])c2)oc1N yielded a growth inhibition of -10.6%. Work on O=C(Nc1ccc(Cl)cc1C(=O)O)c1ccc([N+](=O)[O-])cc1 yielded a growth inhibition of 18.2%. Compound O=CCC1CCCCC1 has a growth inhibition of -2.2%. Compound CC(C)(C)C(=CS(=O)/N=C/c1ccccc1)C(C)(C)C (stereo not given) has a growth inhibition of -33%. COC(=O)/C=C/C(=N/N(C)c1ccccc1)c1ccccc1 showed a growth inhibition of -0.2%. Compound CC1CCC2(CC1)NN=c1s/c(=C\c3ccc(O)cc3)c(=O)n1N2 (stereo not given) has a growth inhibition of -1.7%. With CCN(CC)CC(=O)Nc1c(C(N)=O)nnn1Cc1cc(Cl)c(C(=O)c2ccc(Cl)cc2)c(Cl)c1 the growth inhibition was -14.5%. O=c1[nH]c2ccccc2c(O)c1-c1ccccc1 showed a growth inhibition of 0.8%. COC(=O)Oc1ccc(Cl)cc1Cl gave a growth inhibition of -6.05%. In the case of CC(C)(C)OC(=O)NC1CC=CCC1NC(=O)OC(C)(C)C (stereo not given), the growth inhibition is reported as -11.6%. For CC(C)(C)C(=O)/C(O)=C\c1ccccc1, the growth inhibition was 6.2%. With CCCS(CCC)=NS(=O)(=O)c1ccc(C)cc1 the growth inhibition was -0.7%. With CC(N)C(=O)NC(C(=O)NC1C(O)OC(CO)C(O)C1O)C(C)C (stereo not given) the growth inhibition was -17.2%. In the case of CCN1C(=O)c2cc(=O)[nH]c(O)c2C1C (stereo not given), the growth inhibition is reported as -2.7%. O=C1C=CC(Nc2ccc(Cl)c(Cl)c2)C1Nc1ccc(Cl)c(Cl)c1 (stereo not given) gave a growth inhibition of 36.1%. For CN(C)CCCNc1nnc(NCCCN(C)C)c2[nH]cnc12, the growth inhibition was -4.2%. With COC1=CC(=O)C2CC=C(C)CC2(C)C1=O (stereo not given) the growth inhibition was -12.4%. For CN1c2ccccc2C2CC(CC#N)CC(=O)C21 (stereo not given), the growth inhibition was 13.7%. CC1=CC=CNC1(N)Br (stereo not given) gave a growth inhibition of 4%. CCc1nnc(N)o1 showed a growth inhibition of 1.9%. For CCC(C)CCOC(=O)c1ccc(N=Cc2ccc(C=Nc3ccc(C(=O)OCCC(C)CC)cc3)cc2)cc1 (stereo not given), the growth inhibition was 2.7%. O=C1NC(CN2CCCCC2)C(=O)NC1CN1CCCCC1 (stereo not given) gave a growth inhibition of -13.4%. For Cc1ccc(S(=O)(=O)/C=C\S(=O)(=O)c2ccc(C)cc2)cc1, the growth inhibition was -3.15%. Work on O=C(CNC(=O)OCc1ccccc1)NCCNCCNC(=O)CNC(=O)OCc1ccccc1 yielded a growth inhibition of 6.7%. Work on Cc1cc(C)c2c(SCc3ccc(Cl)cc3Cl)nc(N)nc2n1 yielded a growth inhibition of 12.3%. Work on CC(=O)Nc1c(C)ccc([N+](=O)[O-])c1C yielded a growth inhibition of -2.2%.
